Source: PubChem BioAssay (several laboratories)
Rows were chosen to be rich in hits. Some 27% of all compounds tested hit in one or more screens of this group.
CYP2C9 act = CYP2C9 (human) activation. 96,000 compounds, 1.4% hits. P11712. activation factor at 5 µM. AID 1024. recombinant CYP2C9, luciferin-H conversion, luminescence; active compounds read high; factor 1 = untreated enzyme, 0 = blocked;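 active = activation factor of 2 or more for CYP2C9 at a 5 µM dose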
Cav32 inh = human Cav3.2 channel inhibition, primary screen; O95180; Cav3.2-expressing cells, Fluo-4 calcium fluorescence FDSS; active compounds read low; B-score at 10 µM; 100,000 compounds, 4% hits;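 active = single-dose well whose peak fluorescence ratio is a statistical outlier from its plate by either plate-standardised score or position-corrected B-score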
CYP2C19 act = cytochrome P450 2C19 (human) activation; P33261; recombinant CYP2C19, luciferin-H EGE luminescence; active compounds read high; 0 = fully inhibited enzyme, 1 = untreated enzyme; activation factor at 5 µM; 96,000 tested, under 10 active; AID 1025;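 active = activation factor of at least 2 at 5 µM in the primary screen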
CYP2C9 inhib = human CYP2C9 inhibition. 96,000 compounds, 20% hits. CYP2C9 Supersomes, luciferin-H conversion, luminescence. inhibition, % at 5 µM. P11712;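 active = blocking of liver enzyme CYP2C9 beyond about 50% at 5 µM, limit read from the data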
CYP2C19 inh = inhibitors of human CYP2C19 | inhibition, % at 5 µM | CYP2C19 Supersomes, luciferin-H EGE luminescence, 30 min | 96,000 compounds, 21% hits | P33261;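 active = CYP2C19 inhibition above a set limit at 5 µM in the primary screen, cut at about 50% in these data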
Numbers stand for hits; – = inactive; · = not tested or not shown.

SMILES	CYP2C9 act	Cav32 inh	CYP2C19 act	CYP2C9 inhib	CYP2C19 inh
CC(C)OC(=O)CSc1nnnn1-c1ccc2c(c1)OCCO2	–	–	–	–	75
CN(C)c1oc(-c2ccccc2Cl)nc1S(=O)(=O)c1ccccc1	–	-6.3	–	–	79
CC1CN(C(=O)Nc2ccc3c(c2)OCO3)CC(C)O1 (centres undefined)	–	–	–	–	–
O=C(NCCc1cccs1)C1CC(c2ccccc2[N+](=O)[O-])=NO1 (centres undefined)	–	–	–	–	–
CCn1c(=N)c(C(=O)OC)cc2c(=O)n3ccccc3nc21	–	·	–	–	63
O=C(CN1C(=O)COc2ccccc21)N(Cc1cccnc1)Cc1ccccc1F	–	–	–	54	–
C/C(Cn1nnc([N+](=O)[O-])n1)=N\NC(=O)c1ccccc1Cl	–	–	–	–	–
O=C(NC1CCCCC1)C(c1ccccc1)N1CCC2(CC1)OCCO2 (centres undefined)	–	–	–	–	–
CCOc1ccc(N(CC(=O)Nc2ccc(C)c(C)c2)S(=O)(=O)c2c(C)noc2C)cc1	·	-4.9	·	·	·
COc1ccc(CCNC(=O)CSc2ncnc3c2oc2ccccc23)cc1OC	–	–	–	82	51
CCCCC(CC)CNC(=O)CN(C)S(=O)(=O)c1cccc2nsnc12 (centres undefined)	–	–	–	–	–
Cc1cccc(OCC(=O)Nc2ccc(N3CCN(C(=O)c4ccco4)CC3)cc2)c1	–	–	–	–	65.6
COCCNC(=O)C(C)N(c1ccc(Oc2ccccc2)cc1)S(C)(=O)=O (centres undefined)	–	–	–	–	53
COc1ccc(C2CC(C(F)(F)F)n3nc(C(=O)NCc4cn(C)nc4C)c(Cl)c3N2)cc1 (centres undefined)	–	–	–	–	–
CCC(C(=O)NC(C)CCc1ccccc1)n1nc(C)n2c(cc3occc32)c1=O (centres undefined)	–	–	–	87	71
CCOC(=O)C[C@H]1c2ccccc2S(=O)(=O)N1Cc1cccc(C(F)(F)F)c1	·	–	·	·	·
C=CCn1cnc2scc(-c3ccc(CC)cc3)c2c1=O	–	–	–	53	93
Cc1cc(C)nc(N2CCCC(C(=O)NCC(c3ccccc3)c3ccccc3)C2)n1 (centres undefined)	·	–	·	·	·
CCOC(=O)c1ccccc1NC(=O)CC(C)CC(=O)O (centres undefined)	–	–	–	–	–
CC(NC(=O)c1cc(-c2ccc3c(c2)OCO3)nc2ccccc12)C(C)(C)C (centres undefined)	–	–	–	55.8	–
CCc1ccccc1OCCOc1ccc(C)cc1OC	–	–	–	–	–
CCc1nccn1S(=O)(=O)c1cc(C)c(OC)cc1C	–	–	–	–	–
COc1cc(C(=O)Nc2ccc(OCC(=O)O)cc2)cc(OC)c1OC	–	–	–	–	–
CC(OC(=O)C1CCN(S(=O)(=O)c2ccc(Cl)cc2)CC1)C(=O)N1CCc2ccccc21 (centres undefined)	–	-4.65	–	–	65.7
C/C(N)=C(\C#N)C(=O)NCc1ccccn1	–	–	–	–	–
SMILES	CYP2C9 act	Cav32 inh	CYP2C19 act	CYP2C9 inhib	CYP2C19 inh
N#Cc1nc(COc2ccccc2)oc1N1CCCCC1	–	-5.96	–	–	–
COC(=O)Nc1ccc(S(=O)(=O)N2CCC(Cc3ccccc3)CC2)cc1	–	–	–	–	–
CCCNC(=O)N1C2=NC(C(=O)OC)=C(C(=O)OC)[C@@H]3N(Cc4ccccc4)c4ccccc4[C@]23C[C@H]1CO	·	–	·	·	·
C=CCSc1nnc(-c2ccccc2NC(=O)CC)c(=O)[nH]1	–	–	–	52	–
Cc1ccc(C(=O)NCCNc2ccc(Cl)cc2[N+](=O)[O-])o1	–	–	–	55	–
COc1cccc(CNc2cc(CSc3ccc(Cl)cc3)nc(C)n2)c1	–	-8.2	–	96	94
O=[N+]([O-])c1ccc(Oc2ccc(F)cc2)c2ccncc12	–	–	–	–	83.5
Cc1cc(Cl)ccc1OCC(=O)Nc1ccccc1CO	–	–	–	–	57.9
O=C(C1COc2ccccc2O1)N1CCN(Cc2ccc3c(c2)OCO3)CC1 (centres undefined)	–	–	–	–	–
CCCCC(=O)Nc1ccc(C(=O)OC2CCCCC2)cc1	–	-4	–	91	74
CSC1=NCCN1C(=O)c1c(-c2ccccc2Cl)noc1C	–	–	–	–	71
O=C(CSc1nncn1-c1ccccc1)NCc1cccs1	–	–	–	–	–
COc1ccc(Cn2c(=O)sc3ccccc32)cc1	–	–	–	68.4	50.5
CCCCOC(=O)CCc1nc2ccccc2[nH]1	–	–	–	–	50.3
Cc1ccc(-n2nc(C)c3c2OC(N)=C(C#N)C3c2ccc(F)cc2)cc1 (centres undefined)	–	–	–	–	–
CCCC1(C(=O)O)NC(c2ccc(OC)cc2O)C2C(=O)N(c3ccc(OC)cc3)C(=O)C21 (centres undefined)	–	–	–	–	–
Cc1oc2cc3oc(=O)c4c(c3cc2c1C)CCC4	–	–	–	–	63.2
CN1CCCN(C2C3CC4CC(C3)CC2C4)CC1 (centres undefined)	–	·	–	–	–
